Screening results (PubChem)
ALDH1A1 inh: qHTS Assay for Inhibitors of Aldehyde Dehydrogenase 1 (ALDH1A1) | 7.3% of 220,000 active | Purified ALDH1A1, NADH fluorescence, propionaldehyde substrate | Potency, µM (doses to about 75.3 µM), for the others: at the highest dose activity, negative = inhibition, most hits filed as inhibitors | Aldehyde dehydrogenase 1A1 (Homo sapiens), P00352; active = well fitted inhibition curve with a large enough effect, not every such curve was filed as active; inconclusive = small, poorly fitted or top-dose-only effect, or another doubt; inactive = no such curve, though single readings can be large or run the other way;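 note: plate controls were no enzyme wells and a reference inhibitor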
HPGD inh: qHTS Assay for Inhibitors of HPGD (15-Hydroxyprostaglandin Dehydrogenase) | 15-hydroxyprostaglandin dehydrogenase [NAD(+)] (Homo sapiens), P15428 | purified HPGD, NADH fluorescence kinetic, PGE2 substrate | Potency, µM, for the others: at the highest dose activity change, negative = inhibition, most hits filed as inhibitors | 4.3% of 150,000 active; active = well fitted inhibition curve with a large enough effect, not every such curve was filed as active; inconclusive = small, poorly fitted or top-dose-only effect, or another doubt; inactive = no such curve, though single readings can be large or run the other way
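NADH formation kinetics: reaction with 30 uM PGE2 and 1 mM NAD+ (final), 20 nM enzyme, Tris-HCl pH 8 with Tween 20, after 15 min compound preincubation at room temperature. Fluorescence change, last versus first of five reads.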
Tau fluor cs: Counterscreen qHTS for Inhibitors of Tau Fibril Formation, Fluorescence Polarization. 0.93% of 280,000 active. Potency, µM (doses to about 57.7 µM), for inactives: at the highest dose activity change, negative = decrease. tau K18 P301L Alexa594 fluorescence, heparin fibrillization. AID 1463, 2008; note: nearly all actives have a fitted effect of over 55% in size
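Human K18 P301L tau (15 uM unlabeled plus 0.24 uM Alexa 594-labeled, final) in 100 mM sodium acetate pH 7 was mixed with compound and 20 uM heparin and incubated 6 hr at 37 C.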
Tau ThT inhib: qHTS for Inhibitors of Tau Fibril Formation, Thioflavin T Binding | AID 1460, 2008 | 2.1% of 270,000 active | recombinant tau K18 P301L (four-repeat tau fragment), heparin-induced fibrillization, ThT fluorescence | Potency, µM (titrated, usually from 57.4 µM), without a hit: at the highest dose activity, negative = inhibition, hits mostly inhibitors | Microtubule-associated protein tau (Homo sapiens), P10636; note: nearly all actives have a fitted effect of over 55% in size
Target sequence (P10636 561-689 P618L limits assumed): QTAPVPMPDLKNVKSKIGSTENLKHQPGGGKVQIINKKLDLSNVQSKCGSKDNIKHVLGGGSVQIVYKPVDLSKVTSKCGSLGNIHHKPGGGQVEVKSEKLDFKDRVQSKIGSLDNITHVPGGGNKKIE
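K18 P301L tau (15 uM + 0.24 uM Alexa 594-tagged), heparin 20 uM, NaOAc pH 7, 6 h 37 C; ThT 30 uM, 1 h RT, ex 450/em 510 nm.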
NPSR antag: qHTS Assay for Antagonists of the Neuropeptide S Receptor: cAMP Signal Transduction; CHO-NPSR cells, cAMP TR-FRET, antagonist mode; Q6W5P4; 1% of 220,000 active; Potency, µM (doses to about 38.3 µM), for inactives: at the highest dose activity change, negative = inhibition, actives largely listed as inhibitors; note: nearly all actives have a fitted effect of over 50% in size
Target sequence (Q6W5P4 whole entry, looked up): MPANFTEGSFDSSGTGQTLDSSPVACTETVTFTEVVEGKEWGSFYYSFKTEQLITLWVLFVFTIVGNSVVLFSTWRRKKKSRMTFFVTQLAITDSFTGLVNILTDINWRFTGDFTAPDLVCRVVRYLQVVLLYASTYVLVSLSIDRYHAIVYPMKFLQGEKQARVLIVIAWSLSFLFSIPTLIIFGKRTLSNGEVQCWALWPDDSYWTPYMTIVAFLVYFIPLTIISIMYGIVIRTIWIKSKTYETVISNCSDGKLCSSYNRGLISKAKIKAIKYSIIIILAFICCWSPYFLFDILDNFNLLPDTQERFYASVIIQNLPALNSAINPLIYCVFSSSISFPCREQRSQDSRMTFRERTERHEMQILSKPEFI
Tau fibril FP: qHTS for Inhibitors of Tau Fibril Formation, Fluorescence Polarization. K18 P301L tau heparin fibrillization, Alexa594 FP, 6 h. Potency, µM (doses to about 57.7 µM), for the others: at the top dose activity, negative = inhibition, most hits filed as inhibitors. 0.39% of 280,000 active; note: nearly all actives have a fitted effect of over 55% in size
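Read-out: fluorescence polarization of Alexa 594-labeled tau (0.24 uM), 555 nm excitation, 632 nm emission. Mixtures held 15 uM unlabeled K18 P301L, compound and 20 uM heparin, pH 7 acetate buffer, incubated 6 hr at 37 C.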
* = called active by the depositor; [ ] = another dose, or the depositor's remark. Rows were chosen to be rich in hits. Some 9.5% of all compounds tested hit in one or more screens of this group. Unless noted, calls come from the whole dose curve; as a rule, active = well fitted curve in the direction sought with a large enough effect; inconclusive = small, poorly fitted or top-dose-only effect, or another doubt; inactive = no such curve, though single readings can be large; an effect the other way counts as inactive or inconclusive. Unless noted, % is set by controls: 0 for no effect and ±100 for the full control effect; potency is the fitted concentration of half-maximal effect.

Cc1cc(-c2ccccc2)n(-c2ccc(C(=O)NC(C)C)cc2)n1 was read as ALDH1A1 inh -2%, HPGD inh -8%, Tau fluor cs -28%, Tau ThT inhib -18%, NPSR antag -10%[46.1 µM] and Tau fibril FP -6%.
S=c1[nH]nc(Cc2ccc(Br)cc2)n1/N=C/c1ccc(Cl)cc1 was read as ALDH1A1 inh 28µM*, Tau fluor cs -18%, Tau ThT inhib 6%, NPSR antag -36% and Tau fibril FP -11%.
Screening O=C(/C=C/c1ccc(F)cc1)c1cc(Br)ccc1O returned Tau fluor cs -10%, Tau ThT inhib inconclusive, NPSR antag inconclusive and Tau fibril FP 1%.
CN(C)S(=O)(=O)c1ccc(S(=O)(=O)N(CC(=O)Nc2ccccc2)Cc2ccco2)cc1 was read as ALDH1A1 inh 7%, HPGD inh 1%, Tau fluor cs 3%, Tau ThT inhib 1%, NPSR antag -20%[46.1 µM] and Tau fibril FP -1%.
O=C(CSc1nc2ccccc2s1)Nc1cc(S(=O)(=O)N2CCOCC2)ccc1Cl was read as ALDH1A1 inh 22µM*, HPGD inh -31%, Tau fluor cs inconclusive, Tau ThT inhib -10%, NPSR antag 5% and Tau fibril FP 1%.
Screening COc1cc(S(=O)(=O)Nc2ccc(C)cc2)ccc1N=Cc1c(C)[nH]n(-c2ccc(C)cc2)c1=O returned ALDH1A1 inh 1%, HPGD inh -17%, Tau fluor cs -23%, Tau ThT inhib -9%, NPSR antag -1% and Tau fibril FP 7%.
For O=c1c2ccccc2nc(COc2ccccc2)n1/N=C/c1cn[nH]c1-c1ccccc1 the results were ALDH1A1 inh 5%, HPGD inh -5%, Tau fluor cs inconclusive, Tau ThT inhib inconclusive, NPSR antag -16% and Tau fibril FP inconclusive.
`COCCNC(=O)C1(C)C=CCN1C(C)=O` (stereo not drawn) gave ALDH1A1 inh 3%, HPGD inh -20%, Tau fluor cs -6%, Tau ThT inhib -11% and Tau fibril FP 1%.
For Cc1ccccc1OCc1nc2ccccc2c(=O)n1/N=C/c1cn[nH]c1-c1ccc(Br)cc1 the results were ALDH1A1 inh 3%, HPGD inh 32µM*, Tau fluor cs -2%, Tau ThT inhib -4%, NPSR antag -38% and Tau fibril FP 11%.
Screening CC(=O)Nc1ccc(C(=O)Cn2nnc3ccccc3c2=O)cc1 returned ALDH1A1 inh 8.9µM*, HPGD inh -8%, Tau fluor cs -1%, Tau ThT inhib -7%, NPSR antag 3%[46.1 µM] and Tau fibril FP 1%.
`CCOC(=O)c1sc2cc([N+](=O)[O-])cc(SCCO)c2c1N` gave ALDH1A1 inh 5%, HPGD inh -13%, Tau fluor cs -26%, Tau ThT inhib 2.2µM*, NPSR antag -6% and Tau fibril FP 4%.
For CCN1C(=O)/C(=C/c2ccc(N3CCCC3)cc2)NC1=S the results were ALDH1A1 inh 13µM*, HPGD inh -18%, Tau fluor cs inconclusive, Tau ThT inhib 11µM*, NPSR antag -26% and Tau fibril FP inconclusive.
`CN(C)c1ccc(/C=N/NC(=O)c2ccc3nc[nH]c3c2)cc1` gave ALDH1A1 inh 18µM*, Tau fluor cs inconclusive, Tau ThT inhib 4.5µM*, NPSR antag 38% and Tau fibril FP -12%.
Screening Cc1ccc(NC(=O)c2c(NC(=O)c3ccccc3)sc3c2CCC3)cc1 returned Tau fluor cs -12%, Tau ThT inhib -5% and Tau fibril FP -11%.
`O=C(NC1CCCC1)c1cnn2c(C(F)(F)F)cc(-c3ccc4c(c3)OCO4)nc12` gave ALDH1A1 inh -3%, HPGD inh -15%, Tau fluor cs -1%, Tau ThT inhib -6%, NPSR antag inconclusive and Tau fibril FP 5%.
For COc1ccccc1N1C(=O)c2ccccc2NC1c1ccncc1 (stereo not drawn) the results were ALDH1A1 inh inconclusive, HPGD inh -26%, Tau fluor cs 4%, Tau ThT inhib 3%, NPSR antag 4%[46.1 µM] and Tau fibril FP 7%.
For Cc1n[nH]c(=S)n1/N=C/c1ccccc1 the results were ALDH1A1 inh -6%, HPGD inh inconclusive, Tau fluor cs -2%, Tau ThT inhib -4%, NPSR antag 6% and Tau fibril FP -3%.
CCCCC(=O)NC(=S)Nc1ccc(NC(=O)C(C)C)c(OC)c1 was read as ALDH1A1 inh -5%, Tau fluor cs -11%, Tau ThT inhib -6%, NPSR antag 4% and Tau fibril FP -1%.
`Cc1ccc(/C=C/C(=O)NCc2cccs2)cc1` gave ALDH1A1 inh inconclusive, HPGD inh 14µM*, Tau fluor cs 2%, Tau ThT inhib 4%, NPSR antag 8% and Tau fibril FP -10%.
Screening CCN1C(=O)c2ccc(C(=O)Nc3ncc(C)s3)cc2C1=O returned ALDH1A1 inh 2.2µM*, Tau fluor cs -7%, Tau ThT inhib -14%, NPSR antag -4% and Tau fibril FP -2%.
CCN(CC)c1ccc(C(=O)OCC(=O)Nc2cccc(S(=O)(=O)NC3=NCCCCC3)c2)cc1 was read as ALDH1A1 inh inconclusive, HPGD inh 28µM*, Tau fluor cs inconclusive, Tau ThT inhib -16%, NPSR antag -3% and Tau fibril FP 7%.
`Fc1ccccc1CCNc1c2c(nc3ncnn13)CCCC2` gave ALDH1A1 inh -16%, Tau fluor cs 3%[2.34 µM], Tau ThT inhib -2%, NPSR antag -5% and Tau fibril FP -6%[2.34 µM].
Screening COc1ccc(C(=O)NCc2nnc(SCC(=O)N3CCCCC3)o2)cc1OC returned ALDH1A1 inh inconclusive, HPGD inh -24%, Tau fluor cs -5%, Tau ThT inhib -5%, NPSR antag -1%[46.1 µM] and Tau fibril FP -2%.
O=C(CSc1nc2ccccc2c(=O)[nH]1)N1CCCCC1 was read as ALDH1A1 inh inconclusive, HPGD inh 16µM*, Tau fluor cs -1%, Tau ThT inhib -4%, NPSR antag 5%[46.1 µM] and Tau fibril FP -2%.
CCOC(=O)C1(CCCc2ccccc2)CCN(Cc2cn(CC)nc2C)CC1 was read as ALDH1A1 inh inconclusive, Tau fluor cs -2%, Tau ThT inhib -14%, NPSR antag 12% and Tau fibril FP 4%.
`Cc1csc(NC(=O)c2cccc(S(=O)(=O)N3CCN(C)CC3)c2)n1` gave ALDH1A1 inh -5%, Tau fluor cs -2%, Tau ThT inhib 5%, NPSR antag 1% and Tau fibril FP 1%.
For Cc1ccc(NC(=O)COC(=O)Cc2ccsc2)cc1S(=O)(=O)N1CCOCC1 the results were ALDH1A1 inh -3%, HPGD inh 0%, Tau fluor cs -4%, Tau ThT inhib 4%, NPSR antag 7% and Tau fibril FP -1%.
